Laboratory results reported in ChEMBL document CHEMBL3433997, “St. Jude Leishmania screening dataset” (2016).

Assays:
Assay type in all cases: functional
[1] = target: Solute carrier family 2, facilitated glucose transporter member 1 (Homo sapiens) (UniProt P11166); test: ST_JUDE_LEISH: Cytotoxicity at 2uM final concentration against transgenic Leishmania Mexicana promastigotes LmGLUT1 that are glucose transport deficient and complemented with the human glucose transporter GLUT1. Activity is measured by DNA content using SYBR green in vitro
Sequence of Solute carrier family 2, facilitated glucose transporter member 1 (Homo sapiens) (P11166 whole entry): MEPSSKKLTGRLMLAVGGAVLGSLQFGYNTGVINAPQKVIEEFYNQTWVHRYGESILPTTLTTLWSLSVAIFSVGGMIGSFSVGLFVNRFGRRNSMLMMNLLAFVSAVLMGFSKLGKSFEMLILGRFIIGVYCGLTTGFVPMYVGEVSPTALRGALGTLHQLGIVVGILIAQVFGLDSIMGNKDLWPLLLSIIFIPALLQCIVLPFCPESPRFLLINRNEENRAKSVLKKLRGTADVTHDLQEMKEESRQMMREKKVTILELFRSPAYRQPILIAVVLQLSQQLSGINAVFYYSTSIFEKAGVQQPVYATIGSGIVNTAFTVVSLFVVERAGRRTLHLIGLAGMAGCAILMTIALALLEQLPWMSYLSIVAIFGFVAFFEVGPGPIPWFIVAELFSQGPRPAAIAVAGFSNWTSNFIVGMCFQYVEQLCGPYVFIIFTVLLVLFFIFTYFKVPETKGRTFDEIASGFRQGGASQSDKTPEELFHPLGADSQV

[2] = target: Hexose transporter 1 (Plasmodium falciparum) (UniProt O97467); test: ST_JUDE_LEISH: Cytotoxicity at 2uM final concentration against transgenic Leishmania Mexicana promastigotes LmPfHT that are glucose transport deficient and complemented with the Plasmodium falciparum hexose transporter. Activity is measured by DNA content using SYBR green in vitro
[3] = target: Glucose transporter (Leishmania mexicana) (UniProt O61059); test: ST_JUDE_LEISH: Cytotoxicity at 2uM final concentration against transgenic Leishmania Mexicana promastigotes LmGT2 that are glucose transport deficient and complemented with the L. Mexicana glucose transporter 2. Activity is measured by DNA content using SYBR green in vitro

SMILES	inhibition [1]	inhibition [2]	inhibition [3]
Cc1ccc(C)c(S(=O)(=O)NCC2CCN(Cc3ccc(O)cc3)CC2)c1	41.3%	7.78%	-2.61%
O=C(NC1CCN(Cc2ccccc2)CC1)c1ccc2c(=O)n(Cc3ccc(Cl)cc3)c(=S)[nH]c2c1	0.69%	-0.17%	1.31%
COc1cc2nc(N3CCC(CNC(=O)c4ccc(NC(=O)c5ccc(Cl)cc5)cc4)CC3)nc(N)c2cc1OC	0.04%	0.98%	0.86%
COc1c(C2CCN(CCCCNC(=O)C=Cc3ccccc3C(F)(F)F)CC2)ccc2c1CCCC2	-0.06%	-0.81%	-0.49%
COc1cc(NC(=O)N2CCOC(CCN3CCC(c4ccccc4)CC3)(c3ccc(Cl)c(Cl)c3)C2)cc(OC)c1OC (stereo unspecified)	3.7%	2.95%	1.05%
Cc1ccc(-c2cc3nc4c(c(NCCCn5ccnc5)n3n2)CCC4)cc1	2.77%	1.6%	0.92%
O=C(Nc1cccc(C(F)(F)F)c1)c1ccc(S(=O)(=O)NC2CCN(CC3CCCCC3)C2)cc1 (stereo unspecified)	3.79%	3.31%	4.54%
COc1ccc(Cc2cnc3nc(N)nc(N)c3c2C)cc1	39.5%	49.3%	41.3%
Cc1cc(N2CCCC2)nc(NC(=N)Nc2cccc(C(F)(F)F)c2)n1	6.6%	7.28%	2.22%
COc1ccc2c(c1)OC(C)(C)CC2=NOS(=O)(=O)c1ccc(C)cc1	2.81%	0.98%	2%
CC(C)N(Cc1cnc(N)c(C#N)n1)c1ccc(Cl)c(Cl)c1	3.62%	2.68%	2.67%
CS(=O)(=O)c1ccc(-c2cnc(N)c(-c3ccc(O)cc3)c2)cc1	2.19%	1.67%	1.48%
O=C(Nc1ccc(Cl)cc1)c1cc(Cl)cc2nc(C(F)(F)F)[nH]c12	9.28%	15%	9.44%
COc1ccc(-c2cc(C(=O)N[C@@H](CC3CCCCC3)C(=O)NC3CCCc4ccccc43)ccc2O)cc1 (stereo partly specified)	0.11%	-0.02%	1.1%
CN1CCC[C@H]1COc1ccc(CN2CC[C@H](NC(=O)c3ccc(Cl)c(Cl)c3)C2)c2ccccc12	9.64%	8.86%	6.54%
Oc1ccc(CCNc2nc(NCc3cccc(OCc4cccc(F)c4)c3)nc(N3CCNCC3)n2)cc1	-1.28%	0.71%	1.08%
Cc1cc(Cl)ccc1NC(=O)Nc1ccc2nccc(N3CCN(C)CC3)c2c1	3.07%	6.28%	5.6%
CS(=O)(=O)c1ccc(-c2nc(NCC3CCCCC3)cc(C(F)(F)F)n2)cc1	-0.02%	1.77%	0.16%
CN(C)CCOc1cc(NC(=O)Nc2ccc(-c3ccncc3)c(C(F)(F)F)c2)ccc1Cl	9.9%	9.02%	9.08%
Clc1cc(Cl)c2cc(CNCCCNc3ccc4ccccc4n3)[nH]c2c1	0.53%	0.95%	1%
O=C(/C=C/c1cccc(Cl)c1)NCCCCCN1CCC(c2c[nH]c3ccccc23)CC1	3.67%	6.67%	0.06%
CN1CCC(NCc2cccc(-c3nn(C)c4nc(NC5CCCC5)ncc34)c2)CC1	2.78%	1.84%	3.81%
O=C(Nc1ccc(-c2cccc(-c3nc4cc(C(F)(F)F)ccc4[nH]3)c2)cc1)Nc1ccc(F)c(F)c1F	0.81%	0.04%	-1.97%
CN1CCN(CCCN(Cc2csc(-c3ccc(CNCc4ccccc4)cc3)n2)C(=O)Nc2cc(Cl)cc(Cl)c2)CC1	9.09%	6.74%	7.7%

SMILES	inhibition [1]	inhibition [2]	inhibition [3]
O=C(/C=C/c1ccc(Cl)c(Cl)c1)NCCCCCN1CC[C@H](NC(=O)/C=C/c2ccccc2)C1	0.76%	0.86%	-0.08%
CCn1c(-c2nonc2N)nc2cnc(Oc3cccc(NC(=O)c4ccc(OCCCN5CCCCC5)cc4)c3)cc21	16.4%	25.8%	6.29%
Cc1ccc(O)c(C(=O)c2cnc3c(c2)c(-c2ccc(F)cc2)c(C#N)c(=O)n3C)c1	8.51%	4.73%	1.51%
O=C(NC1CC1)c1cnc(N2CCC(OCc3ccccc3)CC2)c(Cl)c1	1.59%	3.18%	-1.03%
Cc1cccc2nc(-c3cccc(-c4cccc(NC(=O)Nc5ccsc5)c4)c3)[nH]c12	4.96%	4.46%	6.15%
Cc1cccc2nc(-c3ccc(-c4cccc(CNCc5ccccc5)c4)s3)[nH]c12	-1.26%	-0.6%	-0.69%
CC(C)c1ccc(NC(=O)Nc2ccc(CCNCCCc3ccccc3)cc2)cc1	0.62%	0.01%	0.36%
O=C(Nc1ccc(-c2nc3ccccc3[nH]2)cc1)c1ccc([N+](=O)[O-])s1	5.3%	7.89%	3.02%
CC(C)N1CCN(C(CN2CCN(CCCOc3cccc(-c4ccccc4)c3)CC2)c2ccc(F)cc2)CC1 (stereo unspecified)	0.87%	2.77%	0.81%
O=C(NCCCCN1CCC(c2ccc3c(c2OCc2ccncc2)CCCC3)CC1)c1ccc(-c2ccc(C(F)(F)F)cc2)cc1	1.51%	1.48%	0.42%
COc1ccc(C=NN=c2cc(C)[nH]c3ccccc23)c2ccccc12	8.8%	6.92%	2.26%
COc1ccc(-c2ccc(NC(=O)c3cccc(Cl)c3)cc2)cc1CN(C)CCN(C)C	15.6%	14.4%	4.62%
O=c1cc(NCCCNC2CCOc3c(Cl)cccc32)[nH]c2ccccc12 (stereo unspecified)	0.96%	1.67%	2.03%
COc1c(C2CCN(CCCCNC(=O)c3cc(-c4ccc(Cl)cc4)[nH]c3C)CC2)ccc2c1CCCC2	3.66%	4.04%	4.31%
c1ccc(CNCc2ccc(-c3ccc(-c4nc5ccccc5[nH]4)cc3)cc2)cc1	20.4%	12.9%	10%
CCOc1cc2c(cc1OCC)C(c1ccc(O)c(Cl)c1)NCC2 (stereo unspecified)	11.9%	13.1%	10.3%
Fc1ccccc1CNc1ncc(-c2ccsc2)c(-c2nccs2)n1	-0.99%	0.2%	-3%
Cc1nc(-c2ccc3c(c2)CCN(CCC2CCC(NC(=O)c4cc5cccc(Cl)c5[nH]4)CC2)CC3)no1 (stereo unspecified)	0.58%	7.07%	6.97%
Cc1ccc(C(C)C)c(Oc2cnc(NC(CO)c3ccccc3)nc2N)c1 (stereo unspecified)	9.07%	8.83%	8.45%
CN1CCCN(Cc2cccc(-c3cccc(NC(=O)c4cccc(Cl)c4)c3)c2)CC1	13.4%	9.81%	9.71%
CC(C)CNCc1ccc(-c2cccc(CN(CCN(C)C)C(=O)CCC3CCCC3)c2)cc1	30%	23.7%	11.2%
CN1CCN(c2ccnc3ccc(NC(=O)Nc4cccc(C#N)c4)cc23)CC1	1.6%	2.57%	2.19%
Nc1nc(N)c2cc3ccc(OCc4ccccc4)cc3nc2n1	12.2%	9.05%	6.89%
COc1cc2c(c(Cl)c1OC)CCN(C(=O)C(F)(F)F)CC2c1ccccc1 (stereo unspecified)	6.36%	5.47%	4.64%

SMILES	inhibition [1]	inhibition [2]	inhibition [3]
O=S(=O)(Nc1cccc(CCN2CCC(N3CCCCC3)CC2)c1)c1ccccc1C(F)(F)F	1.15%	0.31%	-2.06%
CN1CCN(CCCN(Cc2ccc(-c3cccc(CNCc4ccc5c(c4)OCO5)c3)cc2)C(=O)NC2CCCCC2)CC1	4.38%	1.35%	0.88%
Cn1cnc(CCNC(=O)c2cccc(-c3csc(-c4nc5ccccc5[nH]4)c3)c2)c1	-1.62%	-0.39%	-0.89%
COc1ccc(Nc2ncc(C#N)c(Nc3ccccc3C(N)=O)n2)cc1N1CCN(C)CC1	15.8%	18.1%	9.63%
Cc1cccc(CNc2nc(C)cc(N[C@@H](Cc3ccccc3)C(=O)NC3CCCC3)n2)c1	16.1%	12.4%	7.72%
CCN(CC)Cc1cc(Nc2ccnc3cc(Cl)ccc23)ccc1O	-1.88%	2.29%	4.65%
Cc1ccc(N2C(=O)C3C(C2=O)C2(c4ccccc4)C(=O)C3(c3ccccc3)C(c3ccccc3)=C2c2ccccc2)c(C)c1 (stereo unspecified)	6.28%	4.9%	3.25%
Cc1[nH]c(C)c(-c2ccc(-c3ccccc3C(F)(F)F)nc2)c(=O)c1Br	2.64%	3.67%	0.55%
O=C(c1ccc(-c2ccccn2)s1)N1CCc2cc3nccc(N4CCN5CCC[C@H]5C4)c3cc21	8.55%	8.34%	8.66%
O=C(Nc1ccsc1)Nc1cccc(-c2cccc(-c3nc4cc(C(F)(F)F)ccc4[nH]3)c2)c1	-1.45%	1.47%	1.55%
Cc1cc(-c2cccc(CNCc3ccc(F)cc3)c2)ccc1S(=O)(=O)NCCN1CCCC1	-0.89%	0.36%	0.1%
COc1ccc(Nc2nc(NCc3cccnc3)cc(-c3ccc(OC)cc3)n2)cc1	-0.44%	0.66%	-0.82%
O=c1cc(NCCCCNCc2cccc(Cl)c2)[nH]c2ccccc12	3.6%	3.79%	1.87%
CN1CCN(c2ccnc3ccc(NC(=O)Cc4ccc5ccccc5c4)cc23)CC1	0.96%	2.53%	2.12%
CCCNCc1c(O)ccc2c(CNCCC)c(O)ccc12	0.17%	-0.89%	0.49%
Cc1c(C)n(C2CCCCC2)c2ncnc(OC3CCN(CC(=O)N4CCCC4)CC3)c12	1.06%	3.02%	1.38%
O=C(/C=C/c1ccc(Cl)c(Cl)c1)NCCCCCN1CCCN(C(=S)Nc2cccc(Cl)c2)CC1	0.6%	-0.74%	0.17%
COc1ccc(CN2CCCN(Cc3cccc(C(=O)Nc4ccc(C)c(F)c4)c3)CC2)cc1	0.27%	-1.26%	1.49%
COc1ccc2ncc(F)c(CCN3CCC(NCc4cnc5c(c4)NC(=O)CS5)CC3)c2c1	1.52%	2.49%	2.03%
Cc1ccccc1C1CCN(C2CCC(NC(=O)c3cncc(-c4ccccc4)c3)CC2)CC1 (stereo unspecified)	6.15%	6.33%	3.53%
Cc1ccc2c(Cl)c(C(=O)N3CC(C)OC(C)C3)sc2c1 (stereo unspecified)	0.22%	1.09%	3.43%
O=C(NC1CCN(Cc2ccccc2)CC1)c1ccc(-c2nc3cc(Cl)c(Cl)cc3[nH]2)s1	0.03%	1.08%	1.39%
N=C(N)NN=CC(=O)Nc1ccc(Cl)c(Cl)c1	0.13%	-1.4%	-1.96%
CN1CCC(NCc2cccc(-c3ccc(S(=O)(=O)NCCN4CCCC4)s3)c2)CC1	4.8%	5.43%	0.76%
